Results taken from PubChem BioAssay.
Active and inactive are the calls of the source.

Key:
[1] = test system: Plasmodium falciparum Sir2 (PF13_0152, Sir2A); assay: Plasmodium falciparum Sir2A binding compounds – biochemical, small-molecule microarray, 635 nm fluorescence, primary screen (AID 1098); settings: fluorescence 635 nm, higher = more signal;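 also: score merges spot fluorescence intensity with its signal-to-noise ratio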
[2] = probe aDKK1 binding to arrayed compounds – biochemical, biotinylated probe, 635/667 nm fluorescence, primary screen (AID 1099); settings: small-molecule microarray, higher = more signal;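 also: score merges 667nm spot fluorescence with signal to noise across triplicate slides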
[3] = probe aCHRDL2 binding to arrayed compounds – biochemical, biotinylated probe, 635/667 nm fluorescence, primary screen (AID 1100); settings: small-molecule microarray, higher = more signal
[4] = change in splice reporter luminescence, either direction, cell-based, HEK293, spliceosome inhibition project, primary screen (AID 1101); settings: HEK293 splicing luciferase reporter, 24 h, higher = more signal, called active from +8 up or from −8 down;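 also: HEK293 cells carrying a splicing-competent luciferase reporter gene; test concentration not given here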
[5] = biological target: Fibroblast growth factor 10 (Homo sapiens) (UniProt O15520); assay: compounds binding fibroblast growth factor 10 – biochemical, small-molecule microarray, 635 nm fluorescence, primary screen (AID 1102); settings: FGF10 binding, fluorescence 635 nm, higher = more signal
[6] = test system: glycogen synthase kinase-3 (GSK3A per assay name; protocol says GSK3B); assay: compounds binding glycogen synthase kinase-3 – biochemical, small-molecule microarray, 635 nm fluorescence, GSK3A, primary screen (AID 1103); settings: fluorescence 635 nm, higher = more signal; also: the record names both GSK3A and GSK3B
[7] = biological target: Epidermal growth factor receptor (Homo sapiens) (UniProt P00533); assay: compounds binding epidermal growth factor receptor – biochemical, small-molecule microarray, 635 nm fluorescence, primary screen (AID 1104); settings: EGFR binding, higher = more signal;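 also: score merges 667 nm emission intensity with spot signal to noise over triplicate slides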
[8] = biological target: Follistatin-related protein 3 (Homo sapiens) (UniProt O95633); assay: compounds binding follistatin-related protein 3 – biochemical, small-molecule microarray, 635 nm fluorescence, primary screen (AID 1105); settings: FSTL3 binding, higher = more signal;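 also: score merges emission near 667 nm and signal to noise per printed spot across three slides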
[9] = biological target: Dickkopf-related protein 1 (Homo sapiens) (UniProt O94907); assay: small molecules binding DKK1 protein – biochemical, small-molecule microarray, 635 nm fluorescence scan, primary screen (AID 1106); settings: higher = more signal;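 also: score merges emission near 667 nm with signal to noise over three replicate slides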
[10] = test system: Inhibin beta A chain (activin A); assay: small molecules binding activin A – biochemical, small-molecule microarray, 635 nm fluorescence scan, primary screen (AID 1107); settings: INHBA, higher = more signal;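 also: mouse activin A protein probed at 4.33 µg/mL on printed slides; score merges bound-protein fluorescence near 667 nm with spot signal-to-noise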
[11] = test system: Human papillomavirus type 1a protein E7 (residues 44-93); assay: small molecules binding HPV E7 44-93 – biochemical, small-molecule microarray, residues 44-93, 635 nm fluorescence, primary screen (AID 1108); settings: fluorescence 635 nm, higher = more signal;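 also: E7 fragment applied at 1 µg/mL in TBST for 1 h at 4 C; score combines spot fluorescence with its signal to noise ratio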
[12] = hepatitis C replication reporter changes, two-sided – Huh7 cells, luciferase reporter, HCV replication inhibitor project, primary screen (AID 1109); settings: Huh7 HCV replicon luciferase reporter, 48 h; higher = more signal;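 also: huh7 hepatoma cells harbouring a luciferase neomycin HCV replicon reporter; luciferase luminescence as measure of HCV replicon replication; test concentration not given here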
[13] = biological target: Left-right determination factor 2 (Homo sapiens) (UniProt O00292); assay: small molecules binding LEFTY2 protein – biochemical, small-molecule microarray, 635 nm fluorescence scan, primary screen (AID 1110); settings: higher = more signal
[14] = biological target: Calmodulin-1 (Homo sapiens) (UniProt P0DP23); assay: small molecules binding calmodulin-1 with EGTA – biochemical, small-molecule microarray, Cy5-labelled CALM1, profiling panel (AID 1111); settings: Cy5-CALM1 binding fluorescence, higher = more signal;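 also: labelled calmodulin applied in Tris saline Tween buffer holding calcium plus EGTA and DTT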
[15] = biological target: Calmodulin-1 (Homo sapiens) (UniProt P0DP23); assay: small molecules binding Ca-loaded calmodulin-1 – biochemical, small-molecule microarray, Cy5-labelled CALM1, plus calcium, artefact control for SMM control-protein annotation, profiling panel (AID 1112); settings: Cy5-CALM1 binding fluorescence, higher = more signal;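 also: score merges spot fluorescence with signal to noise from triplicate slides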
[16] = probe aWnt5a binding to arrayed compounds – biochemical, biotinylated probe, 635/667 nm fluorescence, primary screen (AID 1113); settings: small-molecule microarray, higher = more signal;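 also: score merges 667 nm fluorescence intensity with signal-to-noise per printed feature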
[17] = probe aShh binding to arrayed compounds – biochemical, biotinylated probe, 635/667 nm fluorescence, primary screen (AID 1114); settings: small-molecule microarray, higher = more signal;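 also: probe is biotin-labelled aShh protein from a stem cell growth factor screen; measures binding of labelled protein to compounds printed on the slide; score merges feature fluorescence at 667 nm with signal-to-noise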
[18] = probe aNog binding to arrayed compounds – biochemical, biotinylated probe, 635/667 nm fluorescence, primary screen (AID 1115); settings: small-molecule microarray, higher = more signal;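 also: probe is biotinylated aNog protein used at 0.15 µg/mL for 1 h at 4 C; z-score combines 667 nm fluorescence of each spot with its signal to noise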
[19] = biological target: Torsin-1A-interacting protein 1 (Homo sapiens) (UniProt Q5JTV8); assay: compound microarray binding of lysate hLAP1 – cell lysate, small-molecule microarray, COS7 lysate, 635/667 nm fluorescence, primary screen (AID 1116); settings: 635 nm fluorescence, higher = more signal
[20] = biological target: Alpha-bungarotoxin (Bungarus multicinctus) (UniProt P60615); assay: compounds binding labelled alpha-BTX control protein – biochemical, small-molecule microarray, Alexa647 label, 635/667 nm fluorescence, artefact control for SMM control protein annotation, profiling panel (AID 1117); settings: alpha-BTX-A647 binding fluorescence, higher = more signal
Sequence of Alpha-bungarotoxin (Bungarus multicinctus) (P60615 whole entry, looked up): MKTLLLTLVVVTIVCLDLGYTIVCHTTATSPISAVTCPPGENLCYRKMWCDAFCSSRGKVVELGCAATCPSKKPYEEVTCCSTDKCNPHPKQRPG

Sequence of Follistatin-related protein 3 (Homo sapiens) (O95633 whole entry, looked up): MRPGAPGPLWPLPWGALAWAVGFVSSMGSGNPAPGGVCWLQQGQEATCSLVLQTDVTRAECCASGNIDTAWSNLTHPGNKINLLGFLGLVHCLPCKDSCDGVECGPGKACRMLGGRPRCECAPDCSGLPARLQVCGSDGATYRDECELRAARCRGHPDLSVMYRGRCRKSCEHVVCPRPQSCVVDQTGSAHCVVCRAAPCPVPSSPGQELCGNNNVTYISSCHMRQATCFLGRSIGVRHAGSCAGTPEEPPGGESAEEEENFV
Sequence of Left-right determination factor 2 (Homo sapiens) (O00292 whole entry, looked up): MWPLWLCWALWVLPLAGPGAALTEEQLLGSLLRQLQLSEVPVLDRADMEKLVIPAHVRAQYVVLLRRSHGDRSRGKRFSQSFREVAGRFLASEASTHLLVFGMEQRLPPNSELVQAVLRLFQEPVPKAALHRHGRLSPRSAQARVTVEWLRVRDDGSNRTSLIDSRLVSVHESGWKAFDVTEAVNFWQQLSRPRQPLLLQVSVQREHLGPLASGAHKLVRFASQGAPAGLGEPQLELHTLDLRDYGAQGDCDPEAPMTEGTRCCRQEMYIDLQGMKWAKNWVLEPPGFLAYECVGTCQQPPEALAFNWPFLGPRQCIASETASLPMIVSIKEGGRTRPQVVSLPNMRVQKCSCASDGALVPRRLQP
Sequence of Epidermal growth factor receptor (Homo sapiens) (P00533 whole entry, looked up): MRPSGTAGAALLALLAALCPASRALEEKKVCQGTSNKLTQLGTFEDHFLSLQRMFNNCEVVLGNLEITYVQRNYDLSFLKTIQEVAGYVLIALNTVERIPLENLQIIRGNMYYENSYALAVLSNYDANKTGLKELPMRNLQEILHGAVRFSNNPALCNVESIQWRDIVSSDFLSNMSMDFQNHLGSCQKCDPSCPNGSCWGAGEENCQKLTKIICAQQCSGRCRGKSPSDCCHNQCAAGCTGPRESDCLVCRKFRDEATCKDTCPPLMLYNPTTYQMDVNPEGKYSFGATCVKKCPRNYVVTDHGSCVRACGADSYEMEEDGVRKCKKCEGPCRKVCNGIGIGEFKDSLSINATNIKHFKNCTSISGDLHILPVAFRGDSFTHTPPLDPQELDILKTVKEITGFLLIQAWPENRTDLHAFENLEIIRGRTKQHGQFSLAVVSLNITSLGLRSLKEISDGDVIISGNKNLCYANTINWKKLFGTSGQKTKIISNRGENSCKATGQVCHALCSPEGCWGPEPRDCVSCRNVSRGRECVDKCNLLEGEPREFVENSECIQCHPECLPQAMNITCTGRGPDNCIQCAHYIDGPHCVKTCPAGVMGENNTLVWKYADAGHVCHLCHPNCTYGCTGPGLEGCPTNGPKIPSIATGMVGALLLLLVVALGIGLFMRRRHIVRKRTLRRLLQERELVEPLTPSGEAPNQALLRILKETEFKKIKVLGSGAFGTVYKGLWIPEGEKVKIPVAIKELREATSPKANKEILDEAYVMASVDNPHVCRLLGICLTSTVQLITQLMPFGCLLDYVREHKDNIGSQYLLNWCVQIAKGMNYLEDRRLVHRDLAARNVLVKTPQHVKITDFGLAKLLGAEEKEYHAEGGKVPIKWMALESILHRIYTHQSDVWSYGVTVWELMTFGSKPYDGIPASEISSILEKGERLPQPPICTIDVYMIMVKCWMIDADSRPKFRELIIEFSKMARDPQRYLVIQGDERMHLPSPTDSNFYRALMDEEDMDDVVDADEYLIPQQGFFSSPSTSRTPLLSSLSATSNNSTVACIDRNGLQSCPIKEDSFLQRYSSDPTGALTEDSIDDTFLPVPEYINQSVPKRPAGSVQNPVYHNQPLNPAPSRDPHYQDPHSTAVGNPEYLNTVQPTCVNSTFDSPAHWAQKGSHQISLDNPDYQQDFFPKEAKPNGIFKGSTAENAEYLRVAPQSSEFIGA
Sequence of Torsin-1A-interacting protein 1 (Homo sapiens) (Q5JTV8 whole entry, looked up): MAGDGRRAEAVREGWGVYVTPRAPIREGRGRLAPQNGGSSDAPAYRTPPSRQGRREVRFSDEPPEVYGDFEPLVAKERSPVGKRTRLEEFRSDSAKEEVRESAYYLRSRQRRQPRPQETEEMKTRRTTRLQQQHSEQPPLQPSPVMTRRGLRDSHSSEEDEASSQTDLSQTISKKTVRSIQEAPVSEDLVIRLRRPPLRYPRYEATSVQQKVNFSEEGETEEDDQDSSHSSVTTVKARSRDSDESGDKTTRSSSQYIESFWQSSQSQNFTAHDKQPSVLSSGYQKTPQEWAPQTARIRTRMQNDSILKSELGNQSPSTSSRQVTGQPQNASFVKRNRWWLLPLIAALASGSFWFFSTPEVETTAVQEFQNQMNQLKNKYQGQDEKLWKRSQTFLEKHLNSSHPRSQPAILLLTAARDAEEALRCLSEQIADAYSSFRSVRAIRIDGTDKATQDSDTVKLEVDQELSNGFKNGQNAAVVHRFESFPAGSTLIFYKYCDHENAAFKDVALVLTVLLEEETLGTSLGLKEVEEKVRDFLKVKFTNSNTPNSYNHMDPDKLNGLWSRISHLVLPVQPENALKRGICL
Sequence of Fibroblast growth factor 10 (Homo sapiens) (O15520 whole entry, looked up): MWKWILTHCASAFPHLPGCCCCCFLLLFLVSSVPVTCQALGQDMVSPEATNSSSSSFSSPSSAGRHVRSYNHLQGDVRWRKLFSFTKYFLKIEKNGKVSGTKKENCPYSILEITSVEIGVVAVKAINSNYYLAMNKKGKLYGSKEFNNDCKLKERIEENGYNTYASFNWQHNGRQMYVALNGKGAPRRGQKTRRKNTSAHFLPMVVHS
Sequence of Dickkopf-related protein 1 (Homo sapiens) (O94907 whole entry, looked up): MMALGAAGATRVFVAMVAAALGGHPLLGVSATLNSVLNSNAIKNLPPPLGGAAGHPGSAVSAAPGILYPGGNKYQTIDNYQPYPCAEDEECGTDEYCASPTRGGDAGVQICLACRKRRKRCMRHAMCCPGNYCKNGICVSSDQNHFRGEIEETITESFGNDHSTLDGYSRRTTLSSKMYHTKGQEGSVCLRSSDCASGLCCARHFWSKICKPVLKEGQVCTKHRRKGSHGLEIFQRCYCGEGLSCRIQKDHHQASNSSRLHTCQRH

Compound	composite z-score [1]	composite z-score [2]	composite z-score [3]	z-score [4]	composite z-score [5]	composite z-score [6]	composite z-score [7]	composite z-score [8]	composite z-score [9]	composite z-score [10]	composite z-score [11]	z-score [12]	composite z-score [13]	composite z-score [14]	composite z-score [15]	composite z-score [16]	composite z-score [17]	composite z-score [18]	composite z-score [19]	composite z-score [20]
C=CC[C@@H]1C=C[C@H](ON=C[C@@H](C)[C@H](OCc2ccccc2)C(C)C)[C@@H](CO)O1	1.07	-0.5	-0.353	0.305 (inactive)	-0.483	-0.363	-0.852	-0.568	-0.189	-0.291	0.0248	-2.12	-0.0977	-1.07	-0.0781	-0.101	-0.186	-0.4	-0.159	-0.901
CC(C)CON=C1C[C@@H](O)[C@@H](O)[C@@H]2[C@@H]3C(=O)N(Cc4ccc5c(c4)OCO5)C(=O)[C@@H]3CC[C@H]12	0.191	-0.222	-0.608	0.31 (inactive)	1.14	0.589	0.216	0.671	0.178	-0.374	1.33	-1.24	0.375	-0.382	-0.576	0.0044	-0.291	-0.467	0.54	0.411
COC(=O)[C@H](C)NC(=O)CCC1CC(OC(=O)NCc2ccc3c(c2)OCO3)CC2(CCCC(COC(=O)NCC(c3ccccc3)c3ccccc3)O2)O1 (stereo not given in full)	0.848	-0.33	-0.845	-0.845 (inactive)	1.33	0.653	0.651	1.2	0.766	-0.473	1.42	0.327	0.739	0.869	-0.663	-0.0037	-0.229	-0.11	0.587	1.04
CC(C)=CCCC(C)=CCON=C1C[C@@H](O)[C@@H](O)[C@@H]2[C@@H]3C(=O)N(Cc4ccccc4)C(=O)[C@@H]3CC[C@@H]12	0.786	-0.382	-1.12	-0.216 (inactive)	1.14	0.279	0.696	0.955	1.04	1.09	0.209	0.45	1.08	-0.488	-1.32	-0.154	-0.214	-0.0709	0.712	0.398
COc1ccc(O[C@H]2C=C[C@@H](c3ccccc3)O[C@@H]2COC(=O)CCC(C)=NOC(C)CN2CCCc3nc(C)c(C)cc32)cc1 (stereo not given in full)	0.817	-0.176	-0.433	0.063 (inactive)	0.753	1.03	0.517	0.889	0.524	0.465	1.31	-1.81	0.646	0.0727	-0.384	-0.124	0.0278	0.109	0.4	0.463
CC(C)CON=C1C[C@@H](O)[C@@H](O)[C@@H]2[C@@H]3C(=O)N(C(C)(C)C)C(=O)[C@@H]3CC[C@H]12	0.801	0.454	0.562	0.886 (inactive)	-0.294	-0.516	-0.205	-0.743	-0.82	-0.576	1.05	-0.451	-0.23	-0.302	0.412	-0.124	-0.262	0.0589	0.274	1.5
